Reference: PubChem BioAssay (NCATS)
“And” between values parts separate entries of the source, which are not always exact repeats. Equal values may be shown once. Records with an inconclusive call do not appear. The source made the active and inactive calls. Unless noted, calls follow the shape of the dose curve; as a rule, active = well fitted curve in the direction sought with a large enough effect; inconclusive = small, poorly fitted or top-dose-only effect, or another doubt; inactive = no such curve, though single readings can be large; an effect the other way counts as inactive or inconclusive.

Experiments:
[1] = Cell Viability - BJ (AID 421; calls by dose curve;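 also: potency is read from the fitted curve at half-maximal effect; cells exposed to compound for 40 hours at 37 °C before readout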); details: BJ fibroblast viability, qHTS
Summary of the method: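 Cytotoxicity in human BJ foreskin fibroblasts is scored as loss of cellular ATP after a 40-hour exposure, measured by luciferase luminescence. Controls are DMSO and 100 uM tamoxifen.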

[2] = Cell Viability - Jurkat (AID 426;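 active = dose-dependent loss of cell ATP signal giving a full or clear fitted curve, ranked by lower potency value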;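 also: potency is read from the fitted curve at half-maximal effect; cells exposed to compound for 40 hours at 37 °C before ATP read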); details: qHTS
Summary of the method: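 Cytotoxicity was scored as loss of cellular ATP, measured by luciferase-based luminescence, in Jurkat clone E6-1 cells after 40 h compound treatment; tamoxifen and doxorubicin served as positive controls.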

[3] = Cell Viability - Hek293 (AID 427;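 active = compounds whose dose-response curve shows a full or clear partial loss of cell viability, called from curve shape rather than a numeric limit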;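 also: potency is read from the fitted curve at half-maximal effect; cells exposed to compound for 40 hours at 37 °C before reading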); details: qHTS
Summary of the method: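 qHTS, human embryonic kidney (adenovirus-transformed) cells; 40 hr cpd, 37 °C; CellTiter-Glo ATP luminescence. Norm: DMSO = 0, 100 uM tamoxifen = 100% inhibition. Hill-fit AC50.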

[4] = Cell Viability - MRC5 (AID 434; calls by dose curve;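 also: potency is read from the fitted curve at half-maximal effect; cells exposed to compound for 40 hours at 37 °C; potency reflects cytotoxicity seen as loss of intracellular ATP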); details: MRC5 lung fibroblast viability, qHTS
Summary of the method: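 AC50 values come from Hill-equation fits of intracellular ATP loss, measured by CellTiter-Glo luminescence. Normal lung fibroblasts (MRC5) had 40 hr compound treatment at 37 C, normalized between DMSO and 100 uM tamoxifen.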

[5] = Cell Viability - Mesenchymal (AID 546); details: mesenchymal cells viability, qHTS; series mostly up to 91.7 µM;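 also: cells exposed to compound for 40 hours before reading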
Summary of the method: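 CellTiter-Glo luminescence (intracellular ATP, 20 min room temperature) after 40 hr compound exposure at 37 °C of 1000 glomerulus-derived human kidney mesenchymal cells/well; AC50 values obtained by fitting qHTS concentration-response data to the Hill equation.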

[6] = Cellular Toxicity (caspase-3) SHSY5Y (AID 657); details: SH-SY5Y caspase-3 activation, DMSO zero, 10 µM staurosporine = 100%; series mostly up to 91.7 µM
Summary of the method: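 Luminescent Caspase-Glo 3/7 read-out, 1 hr room temperature, follows 16 hours of compound treatment of SH-SY5Y cells at 37 °C. Normalization: DMSO basal, 10 uM staurosporine as 100%; AC50 values from Hill-equation concentration-response fits.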

[7] = Cellular Toxicity (caspase-3) MRC-5 (AID 659); details: MRC-5 cells, luminescence, normalized: DMSO 0%, 10 µM staurosporine 100%; series mostly up to 91.7 µM
Summary of the method: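 Luminescent Caspase-Glo 3/7 read-out (1 h, room temperature) after a 16 h, 37 °C compound exposure of MRC-5 lung fibroblasts at 1500 cells/well. Concentration-response AC50 from Hill equation; 0% DMSO, 100% 10 uM staurosporine.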

[8] = Cellular Toxicity (caspase-3) Mesangial (AID 660); details: mesangial cells, normalized: DMSO 0%, 100 µM tamoxifen 100%; series mostly up to 91.7 µM;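 also: combined caspase 3 and 7 activity read by Caspase-Glo luminescence; cells exposed to compound for 16 h before the caspase read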
Summary of the method: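 AC50 values come from Hill-equation fits of caspase 3/7 activation, measured as Caspase-Glo luminescence in human glomerular mesangial cells exposed to compound for 16 h at 37 °C; 100% set by 100 uM tamoxifen.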

[9] = Cellular Toxicity (caspase-3) SK-N-SH (AID 661); details: SK-N-SH caspase-3 activation, qHTS; series mostly up to 91.7 µM
Summary of the method: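 Apoptosis readout in SK-N-SH neuroblastoma: Caspase-Glo 3/7 luminescence following 16 hr treatment in complete culture medium. Normalization used DMSO and 10 uM staurosporine controls.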

[10] = Cellular Toxicity (caspase-3) Hek293 (AID 664); details: HEK293 caspase-3 activation, DMSO = 0%, 100 µM tamoxifen = 100%; at 92.2 µM (top of the series);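 also: cells exposed to compound for 16 h at 37 °C before readout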
Summary of the method: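 Apoptosis readout: Caspase-Glo 3/7 signal in human HEK293 cells following 16-hour compound incubation. Responses scaled between DMSO baseline and 100 uM tamoxifen.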

[11] = Cellular Toxicity (caspase-3) N2a (AID 665); details: N2a cells, luminescence, normalized: DMSO 0%, 10 µM staurosporine 100%; series mostly up to 92.2 µM;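 also: compound exposure lasted 16 h at 37 °C before readout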
Summary of the method: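 Concentration-response qHTS: compound-induced caspase-3/7 luminescence in N2a cells (16 h, 37 °C), relative to DMSO and 10 uM staurosporine controls; AC50 obtained using the standard Hill equation.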

[12] = Cell Viability - LYMP1-002 - Assay at 16 hr (AID 948); details: LYMP1-002 lymphoblastoid cell viability; series mostly up to 92.2 µM;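 also: 0% = DMSO alone and full effect = 92 µM tetraoctylammonium bromide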
Summary of the method: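 ATP luminescence (CellTiter-Glo) was measured after 16 hr compound exposure at 37 C of 2500 lymphoblastoid LYMP1-002 cells per well. Concentration-response curves were fitted with the Hill equation to give AC50.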

[13] = MultiTox-Fluor Cytotoxicity Assay - LYMP1-003 - Dead Cells (AID 961); details: LYMP1-003 lymphoblastoid cells, dead-cell protease fluorescence; series mostly up to 92.2 µM; also: nearly all actives have a fitted effect of over 70% in size
Summary of the method: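 LYMP1-003 lymphoblastoid, 2500 cells/well, 5 hr settle then 16 hr cpd at 37 C; MultiTox-Fluor reagent 60 min RT; Ex/Em 485/520 dead-cell signal; norm. DMSO = 0%, 15 uM tetraoctylammonium bromide = 100%; Hill AC50.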

[14] = MultiTox-Fluor Cytotoxicity Assay - LYMP1-003 - Live Cells (AID 962); details: LYMP1-003 lymphoblastoid cells, MultiTox-Fluor live-cell protease fluorescence; series mostly up to 92.2 µM;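 also: 0% = DMSO only and full loss = 92 µM tetraoctylammonium bromide; cytotoxic hits lower the live-cell protease signal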
Summary of the method: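 Human lymphoblastoid line LYMP1-003 in complete culture medium, treated 16 hr with titrated compounds. Viable cells quantified via cell-permeant GF-AFC substrate fluorescence; AC50 derived by Hill fitting.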

[15] = Cell Viability - LYMP1-003 - Assay at 24 hr (AID 963); details: LYMP1-003 lymphoblastoid cell viability; series mostly up to 92.2 µM;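 also: plate controls were DMSO only for no effect and tetraoctylammonium bromide positive control for full effect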
Summary of the method: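 The lymphoblastoid line was treated with titrated compounds for 24 hours, and viable cell number estimated from luciferase-based ATP luminescence.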

[16] = Cell Viability - LYMP2-008 (AID 980); details: LYMP2-008 lymphoblastoid cell viability, qHTS; series mostly up to 92.2 µM;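 also: cells exposed to compound for 24 h at 37 °C; % is scaled to controls: 0 for no effect and ±100 for the full control effect; nearly all actives have a fitted effect of over 60% in size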
Summary of the method: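 Measured: ATP-dependent luminescence, proportional to viable cell number, in human lymphoblastoid cells treated 24 hr with compound in complete culture medium. Values are AC50s from Hill-equation modelling of qHTS titrations.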

[17] = qHTS Assay for Identification of Small Molecule Inducers of Hypoxia Response (AID 2120; active = well fitted curve in the direction sought with a large enough effect in the signal ratio, with a control signal flat, not every such curve was filed as active; the % refers to the signal ratio; also: 0% is about no effect); details: hypoxia response reporter cells, beta-lactamase ratio readout; series mostly up to 104 µM
Summary of the method: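 HRE-bla ME-180, 2500 cells/well, 0.5% dialyzed FBS medium; cpd titration, 17 h 37 degrees C; CCF4 2.5 h RT; Ex 405, Em 460/530 ratio -> %Activity, AC50.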

[18] = target: Peroxisome proliferator-activated receptor alpha (Homo sapiens) (UniProt Q07869); assay: qHTS assay for small molecule agonists of the peroxisome proliferator-activated receptor alpha (PPARalpha) signaling pathway (AID 651778); details: PathHunter PPARalpha complementation, chemiluminescence, 6 h; active compounds read high; also: % of control where 0% means no effect
Sequence of Peroxisome proliferator-activated receptor alpha (Homo sapiens) (Q07869 whole entry, looked up): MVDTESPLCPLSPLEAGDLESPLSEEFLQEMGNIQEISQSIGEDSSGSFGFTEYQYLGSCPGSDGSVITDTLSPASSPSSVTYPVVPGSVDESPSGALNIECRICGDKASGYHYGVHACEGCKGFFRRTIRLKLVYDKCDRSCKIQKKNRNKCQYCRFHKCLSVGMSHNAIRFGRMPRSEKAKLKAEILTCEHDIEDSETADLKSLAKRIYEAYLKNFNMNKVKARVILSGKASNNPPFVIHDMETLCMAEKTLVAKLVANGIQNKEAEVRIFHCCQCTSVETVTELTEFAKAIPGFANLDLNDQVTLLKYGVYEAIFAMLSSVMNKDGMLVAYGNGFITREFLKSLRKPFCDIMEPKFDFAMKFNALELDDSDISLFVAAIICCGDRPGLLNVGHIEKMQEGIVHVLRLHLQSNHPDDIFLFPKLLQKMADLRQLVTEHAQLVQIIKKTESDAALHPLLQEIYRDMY
Summary of the method: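 Chemiluminescence from complemented enzyme reported PPARalpha activation in cells after 6 hr of compound treatment at 37 C. The detection reagent was incubated for 60 min at room temperature, and compounds were scored as agonists.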

[19] = qHTS assay for small molecule agonists of the antioxidant response element (ARE) signaling pathway measured by Nrf2-dependant transcriptional activity - cell viability counter screen (AID 720653; active = well fitted curve in the direction sought with a large enough effect in the repeat runs; an effect the other way counts as inactive or inconclusive; also: % is scaled to controls: 0 for no effect and ±100 for the full control effect); details: ARE-bla HepG2 viability, CellTiter-Glo ATP luminescence, 16 h; active compounds read low
Summary of the method: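 Cytotoxicity counter screen: intracellular ATP quantified by CellTiter-Glo luminescence in the same ARE-bla HepG2 plates, after 16 h compound exposure and a 2 h beta-lactamase substrate step.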

[20] = qHTS assay for cell viability of the p53RE-bla HCT-116 cell line (AID 743292); details: p53RE-bla HCT-116 viability, ATP luminescence, 16 h; series mostly up to 95 µM; also: % is scaled to controls: 0 for no effect and ±100 for the full control effect; nearly all actives have a fitted effect of over 55% in size
Summary of the method: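 Compound-exposed HCT-116 (p53RE-bla) cells, 4,000 per well, were kept 16 h at 37 C following a 5 h preincubation. Cell number was estimated from total ATP by CellTiter-Glo luminescence read after 30 min at room temperature.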

Cc1cc(-c2ccc(N)c(C)c2)ccc1N
inactive: Potency [1] > 92 µM | Potency [2] > 92 µM | Potency [3] > 92 µM | Potency [4] > 92 µM | Potency [5] | outcome [6] | outcome [7] | outcome [8] | Potency [9] | caspase-3 activation [10] -2.85% | outcome [11] | outcome [12] | Potency [13] | outcome [14] | outcome [15] | Potency [16] | Potency [17] | max response [18] -2.87% and -0.886% and -6.11% | max response [19] -1.36% and 7.56% and 13.5% | Potency [20]

Nc1ccccc1-c1ccccc1
inactive: Potency [1] > 92 µM | Potency [2] > 92 µM | Potency [3] > 92 µM | Potency [4] > 92 µM | Potency [5] | outcome [6] | outcome [7] | outcome [8] | Potency [9] | caspase-3 activation [10] 1.72% | outcome [11] | outcome [12] | Potency [13] | outcome [14] | outcome [15] | Potency [16] | Potency [17] | max response [18] -2.98% | max response [19] -2.88% | Potency [20]

CC(C)(C)C(O)(CCc1ccc(Cl)cc1)Cn1cncn1 (stereo not given)
inactive: Potency [1] > 92 µM | Potency [2] > 92 µM | Potency [3] > 92 µM | Potency [4] > 92 µM | Potency [5] | outcome [6] | outcome [7] | outcome [8] | Potency [9] | caspase-3 activation [10] 3.2% | outcome [11] | outcome [12] | Potency [13] | outcome [14] | outcome [15] | Potency [16] | Potency [17] | max response [18] -3.73% and 1.11% | max response [19] -4.58% and -0.482% | Potency [20]

C=CC=O
inactive: Potency [1] > 92 µM | Potency [2] > 92 µM | Potency [3] > 92 µM | Potency [4] > 92 µM | Potency [5] | outcome [6] | outcome [7] | outcome [8] | Potency [9] | caspase-3 activation [10] 0.46% | outcome [11] | outcome [12] | Potency [13] | outcome [14] | outcome [15] | Potency [16] | Potency [17] | max response [18] -5.14% | max response [19] 9.03% | Potency [20]

CN(C)N=O
inactive: Potency [1] > 92 µM | Potency [2] > 92 µM | Potency [3] > 92 µM | Potency [4] > 92 µM | Potency [5] | outcome [6] | outcome [7] | outcome [8] | Potency [9] | caspase-3 activation [10] 5.49% | outcome [11] | outcome [12] | Potency [13] | outcome [14] | outcome [15] | Potency [16] | Potency [17] | max response [18] 0.541% | max response [19] -2.49% | Potency [20]

C=CCO
inactive: Potency [1] > 92 µM | Potency [2] > 92 µM | Potency [3] > 92 µM | Potency [4] > 92 µM | Potency [5] | outcome [6] | outcome [7] | outcome [8] | Potency [9] | caspase-3 activation [10] 0.437% | outcome [11] | outcome [12] | Potency [13] | outcome [14] | outcome [15] | Potency [16] | Potency [17] | max response [18] -7.9% | max response [19] 1.93% | Potency [20]

Clc1ccc(Cl)c(Cl)c1
inactive: Potency [1] > 92 µM | Potency [2] > 92 µM | Potency [3] > 92 µM | Potency [4] > 92 µM | Potency [5] | outcome [6] | outcome [7] | outcome [8] | Potency [9] | caspase-3 activation [10] 0.169% | outcome [11] | outcome [12] | Potency [13] | outcome [14] | outcome [15] | Potency [16] | Potency [17] | max response [18] -1.44% and -3.32% | max response [19] 4.11% and 3.77% | Potency [20]

ClC(Cl)Br
inactive: Potency [1] > 92 µM | Potency [2] > 92 µM | Potency [3] > 92 µM | Potency [4] > 92 µM | Potency [5] | outcome [6] | outcome [7] | outcome [8] | Potency [9] | caspase-3 activation [10] -0.335% | outcome [11] | outcome [12] | Potency [13] | outcome [14] | outcome [15] | Potency [16] | Potency [17] | max response [18] -1.39% | max response [19] 9.16% | Potency [20]

ClCCBr
inactive: Potency [1] > 92 µM | Potency [2] > 92 µM | Potency [3] > 92 µM | Potency [4] > 92 µM | Potency [5] | outcome [6] | outcome [7] | outcome [8] | Potency [9] | caspase-3 activation [10] -0.69% | outcome [11] | outcome [12] | Potency [13] | outcome [14] | outcome [15] | Potency [16] | Potency [17] | max response [18] 0.115% | max response [19] -7.21% | Potency [20]

COc1cc(-c2ccc(N)c(OC)c2)ccc1N
inactive: Potency [1] > 92 µM | Potency [2] > 92 µM | Potency [3] > 92 µM | Potency [4] > 92 µM | Potency [5] | outcome [6] | outcome [7] | outcome [8] | Potency [9] | caspase-3 activation [10] -1.4% | outcome [11] | outcome [12] | Potency [13] | outcome [14] | outcome [15] | Potency [16] | Potency [17] | max response [18] -3.45% and -1.48% and -1.31% | max response [19] 19% and 0.28% and -8.23% | Potency [20]
